# This is a sample that favours compounds with a hit; in the whole collection about 4.8% have one here.
# AI-2 QS mod: Vibrio harveyi AI-2 quorum sensing modulation. 300,000 compounds, 0.4% hits. activity change, % at 7.5 µM. Vibrio harveyi JMH597 AI-2 luminescence/OD600 ratio, 9 h; hits give low values; strain lacks LuxN and CqsS sensors; 0 = neutral-control median. AID 2094; in the data active = activity change below about -75%, passing the limit was not always enough;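 also: luminescence divided by OD600 gain over 9 h not by final OD600 alone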
# HIF activator: HIF pathway transcriptional activation. 300,000 compounds, 0.32% hits. activation, % at 7.5 µM (by protocol). U2OS HRE-luciferase reporter, luminescence; normalized: DMSO 0%, desferrioxamine 100%;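 active = mean activation of at least 10% of the iron chelator positive control signal, with at least half of replicates also reaching 10%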
# SUMO Mot1 rescue: SUMOylation pathway inhibition by Mot1-301 growth rescue; S. cerevisiae Mot1-301 growth rescue, ATP luminescence, 38.5C; percent above DMSO median, 100 means doubled; growth rescue, % at 18.8 µM; 320,000 compounds, 1% hits; AID 2716;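 active = every valid replicate shows activation above 250% relative to neutral control wells; inactive = the rest, any valid replicate at or below 250%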
# ALR inh: human ALR oxidase inhibition via reduced H2O2 | 290,000 compounds, 3.8% hits | purified ALR, DTT oxidation, H2O2 HRP-luminol luminescence | inhibition, % (concentration not given with the values) | AID 485317;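 active = mean replicate inhibition above about 79%, with every replicate also reaching it, limit read from the data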
# Target sequence (P55789 whole entry, looked up): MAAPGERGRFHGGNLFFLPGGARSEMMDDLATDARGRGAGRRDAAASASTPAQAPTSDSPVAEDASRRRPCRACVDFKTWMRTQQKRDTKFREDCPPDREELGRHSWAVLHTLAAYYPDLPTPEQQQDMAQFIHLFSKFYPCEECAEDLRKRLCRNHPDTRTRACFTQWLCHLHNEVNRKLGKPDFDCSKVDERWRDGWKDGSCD
# A number is an active result; – = inactive; ? = inconclusive; · = no result given.
SMILES,AI-2 QS mod,HIF activator,SUMO Mot1 rescue,ALR inh
N#Cc1ccccc1CSc1nnc(-c2ccncc2)o1,–,–,–,–
Cc1ccc2nc(SCC(=O)c3ccc(Cl)s3)[nH]c2c1,–,–,–,–
Cc1cccc(NC(=O)C(C)Sc2nc3nc(C)cc(C)n3n2)c1 (stereo unspecified),·,·,–,–
COc1ccc(S(=O)(=O)Cc2ccc(C(=O)N3CCC(C(N)=O)CC3)o2)cc1,–,·,–,–
O=C(Nc1ccccc1N1CCCC1)c1cccc(Cl)c1Cl,–,–,–,98
Nc1ccc2nc(-c3cc(Cl)c(N)c(Cl)c3)[nH]c2c1,–,–,–,·
Oc1c(C(c2ccccc2)N2CCCCC2)sc2ncnn12 (stereo unspecified),–,–,462,–
O=C(COC(=O)CCS(=O)(=O)c1ccc(F)cc1)NC1CCCCC1,·,·,–,–
CC(C)(C)c1nn(-c2ccccc2)c2[nH]c(=O)c(CNc3ccc4c(c3)OCCO4)cc12,–,–,–,–
CNc1ccccc1-n1ccc(-c2ccccc2)n1,–,–,–,94
Cc1cc(=O)[nH]c(SCC(=O)Nc2ccc(S(N)(=O)=O)cc2)n1,–,–,–,98.9
COCCNC(=S)N/N=C/c1ccc(N2CCOCC2)cc1,–,–,–,99
O=C(CNC(=O)c1ccccc1F)NCc1ccncc1,·,·,–,–
COc1ccc(N2CCN(C(=O)c3ccc4c(c3)OCO4)CC2)cc1,–,–,–,84
Cc1cc(NC(=O)CCC(=O)N(CC(=O)NC2CCCC2)c2cccc(F)c2)no1,–,–,–,·
CNC[C@H]1Oc2ccc(NC(=O)Nc3ccccc3)cc2CC(=O)N([C@H](C)CO)C[C@H]1C,·,·,–,–
COc1ccccc1N=c1oc2c(OC)cccc2cc1C(=O)NCc1ccco1,–,–,–,86
Cc1ccc2nc(-c3ccccn3)c(Nc3ccccc3C)n2c1,–,22,–,98
C=CCn1c(-c2cc(OC)cc(OC)c2)n[nH]c1=S,–,–,–,96
O=C(Nc1ccc(Nc2ccccc2)cc1)N1CCOCC1,–,–,–,99
N#CC(C#N)=C1NC2(CCCCC2)Cc2ccccc21,–,–,–,–
CCn1c(C)c(C(C)=O)c(NCc2ccccc2)nc1=S,–,–,–,98.0
O=C(CCNS(=O)(=O)c1ccccc1C(F)(F)F)N1CCN(c2ccccc2O)CC1,–,–,–,99
CCN(CC)S(=O)(=O)c1cccc(-c2n[nH]c(=S)n2/N=C/c2ccc(OC)cc2)c1,–,–,–,·
CSc1nsc(SCC(=O)Nc2ccc(C(=O)O)cc2)n1,–,–,–,–
SMILES,AI-2 QS mod,HIF activator,SUMO Mot1 rescue,ALR inh
NC(N)=NN=C1CCC(c2ccccc2)CC1 (stereo unspecified),–,–,–,–
Cc1ccc2nc(Cl)c3nnnn3c2c1,-86,–,382,·
CCOCCn1c(CC)nc2ccccc21,–,–,–,–
Nc1nnc(SCc2ccc(F)cc2)s1,–,–,–,–
N#CC1=C(N)Oc2cc(N)ccc2C1c1ccc(Cl)cc1 (stereo unspecified),–,–,–,–
COc1ccc(NC(=O)CN(Cc2ccco2)Cc2ccco2)cc1S(=O)(=O)N1CCCCC1,·,·,–,–
O=c1[nH]c(/C=C\c2ccccc2F)nc(O)c1[N+](=O)[O-],–,–,–,97
Cc1ccccc1Nc1c(-c2cccnc2)nc2ccc(Br)cn12,–,–,–,–
Cn1cccc1/C=C(\C#N)c1ccccc1,–,–,–,–
CCN(CC)c1ccc(NC(=O)CSc2nc3ccccc3c(=O)[nH]2)cc1,–,–,–,?
Cc1ccc(C(=O)CSc2nc(C)cc(=O)[nH]2)cc1,–,–,–,98
Oc1cccc(/C=N/Nc2ncnc3c2ncn3Cc2ccccc2)c1,–,–,–,–
c1ccc(CN2C3=NCCN3c3ccccc32)cc1,–,–,–,96
CC(C)(C)CC(C)(C)Nc1c(-c2ccc(O)cc2)nc2cnccn12,–,–,–,99.9
O=C(c1ccc2c(c1)OCO2)N1CCN(c2ccccc2)CC1,–,–,–,98
O=S(=O)(Nc1ccc(S(=O)(=O)N2CCCC2)cc1)c1ccc(F)cc1F,·,·,–,–
CN1Cc2cc(C(=O)c3ccccc3O)cnc2NC1=O,–,–,–,87
COc1cccc(C(=O)NC(=S)Nc2ccc(Cl)cc2C(=O)O)c1,–,–,–,97
COc1cc(/C=C(\C#N)C(=O)c2ccc(O)c(O)c2)cc(I)c1O,·,·,–,99
Cc1ccc(-c2nc(NCCCO)c3ccccc3n2)cc1,–,–,–,98
O=C(CSCc1ccc([N+](=O)[O-])cc1)NC1CCCCCC1,–,–,–,99
CCCN1CCN(C(=O)Nc2ccc(OCC)cc2)CC1,–,–,–,–
CCN(CC)CCCNC(=O)c1ccc2c3n(nc2c1)-c1ccc(Cl)cc1CO3,–,–,–,99
COc1cccc(COC(=O)CCNC(=O)c2ccc(Cl)cc2)c1OC,–,–,–,–
CCCN(CC(=O)Nc1cc(Cl)ccc1Cl)C(=O)c1ccccc1SCC(=O)N1CCCC1,–,–,–,·
SMILES,AI-2 QS mod,HIF activator,SUMO Mot1 rescue,ALR inh
COC(=O)c1ccccc1S(=O)(=O)NNC(=O)Nc1ccccc1,–,–,–,·
Cc1ccc(-c2nnc(Nc3ccc4c(c3)OCO4)c3ccccc23)cc1S(N)(=O)=O,–,–,·,·
Cn1c(=O)[nH]c(=O)c2c1nc(SCc1ccccc1Cl)n2CC(N)=O,–,–,–,–
CCCCC(OC(=O)CN1C(=O)COc2ccccc21)C(=O)NC1CCCCC1 (stereo unspecified),–,–,–,–
CCC(C)Nc1ccc(NC(C)CC)cc1 (stereo unspecified),·,·,–,99
Brc1ccccc1/C=N/Nc1ccccn1,–,–,–,·
CCN(CC)c1ccc(NC(=O)C2=CC=CN3CCS(=O)(=O)N=C23)cc1,·,·,–,99
Cc1cccc(OCC(=O)Nc2ccc3c(c2)nc(CCN2CCN(c4ccccn4)CC2)n3C)c1,–,–,–,–
O=c1cc(CO)oc(CN2CCN(c3ccccc3)CC2)c1O,–,–,–,98
CC(=O)c1cccc(NC(=O)CSc2ccc(-c3ccco3)nn2)c1,–,–,–,–
O=C(CCc1nnc2ccc(NCc3ccco3)nn12)Nc1ccccc1F,–,–,–,–
Cc1cccc(C(=O)NNC2=C(C(=O)C(F)(F)F)CCC2)c1O,–,–,–,97
CN1c2ccccc2C(C)(C)C12C=Nc1c(cc(N3CCOCC3)c3ccccc13)O2 (stereo unspecified),–,–,·,·
COc1ccc(C(=O)Nc2ccc(NC(=O)Cc3ccccc3)cn2)cc1,–,–,–,–
O=C(CN1CCN(c2ccccc2O)CC1)Nc1cccnc1Cl,–,–,·,99
CCOC(=O)CSc1cc(C)c(C#N)c2nc3ccccc3n12,–,–,–,99
COc1cccc2sc(=NC(=O)CS(=O)(=O)c3ccc(Cl)cc3)n(C)c12,–,–,–,–

# Assay outcomes as filed in PubChem.
